Results from PubChem BioAssay.
Calls of active or inactive are those of the source.

How the values were obtained:
[1] = test system: Plasmodium falciparum Sir2 (PF13_0152, Sir2A); assay: Plasmodium falciparum Sir2A binding compounds – biochemical, small-molecule microarray, 635 nm fluorescence, primary screen (AID 1098); conditions: fluorescence 635 nm, higher = more signal;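 note: score merges spot fluorescence intensity with its signal-to-noise ratio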
[2] = probe aDKK1 binding to arrayed compounds – biochemical, biotinylated probe, 635/667 nm fluorescence, primary screen (AID 1099); conditions: small-molecule microarray, higher = more signal;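 note: score merges 667nm spot fluorescence with signal to noise across triplicate slides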
[3] = probe aCHRDL2 binding to arrayed compounds – biochemical, biotinylated probe, 635/667 nm fluorescence, primary screen (AID 1100); conditions: small-molecule microarray, higher = more signal
[4] = change in splice reporter luminescence, either direction, cell-based, HEK293, spliceosome inhibition project, primary screen (AID 1101); conditions: HEK293 splicing luciferase reporter, 24 h, higher = more signal, called active from +8 up or from −8 down;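 note: HEK293 cells carrying a splicing-competent luciferase reporter gene; test concentration not given here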
[5] = target: Fibroblast growth factor 10 (Homo sapiens) (UniProt O15520); assay: compounds binding fibroblast growth factor 10 – biochemical, small-molecule microarray, 635 nm fluorescence, primary screen (AID 1102); conditions: FGF10 binding, fluorescence 635 nm, higher = more signal
Chain of Fibroblast growth factor 10 (Homo sapiens) (O15520 whole entry, looked up): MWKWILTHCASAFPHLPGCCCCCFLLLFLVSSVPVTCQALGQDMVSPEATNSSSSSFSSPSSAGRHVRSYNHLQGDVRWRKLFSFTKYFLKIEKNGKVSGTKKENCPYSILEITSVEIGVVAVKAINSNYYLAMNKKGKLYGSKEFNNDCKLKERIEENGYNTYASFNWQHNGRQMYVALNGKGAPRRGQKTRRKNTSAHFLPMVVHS

[6] = test system: glycogen synthase kinase-3 (GSK3A per assay name; protocol says GSK3B); assay: compounds binding glycogen synthase kinase-3 – biochemical, small-molecule microarray, 635 nm fluorescence, GSK3A, primary screen (AID 1103); conditions: fluorescence 635 nm, higher = more signal; note: the record names both GSK3A and GSK3B
[7] = target: Epidermal growth factor receptor (Homo sapiens) (UniProt P00533); assay: compounds binding epidermal growth factor receptor – biochemical, small-molecule microarray, 635 nm fluorescence, primary screen (AID 1104); conditions: EGFR binding, higher = more signal;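 note: score merges 667 nm emission intensity with spot signal to noise over triplicate slides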
Chain of Epidermal growth factor receptor (Homo sapiens) (P00533 whole entry, looked up): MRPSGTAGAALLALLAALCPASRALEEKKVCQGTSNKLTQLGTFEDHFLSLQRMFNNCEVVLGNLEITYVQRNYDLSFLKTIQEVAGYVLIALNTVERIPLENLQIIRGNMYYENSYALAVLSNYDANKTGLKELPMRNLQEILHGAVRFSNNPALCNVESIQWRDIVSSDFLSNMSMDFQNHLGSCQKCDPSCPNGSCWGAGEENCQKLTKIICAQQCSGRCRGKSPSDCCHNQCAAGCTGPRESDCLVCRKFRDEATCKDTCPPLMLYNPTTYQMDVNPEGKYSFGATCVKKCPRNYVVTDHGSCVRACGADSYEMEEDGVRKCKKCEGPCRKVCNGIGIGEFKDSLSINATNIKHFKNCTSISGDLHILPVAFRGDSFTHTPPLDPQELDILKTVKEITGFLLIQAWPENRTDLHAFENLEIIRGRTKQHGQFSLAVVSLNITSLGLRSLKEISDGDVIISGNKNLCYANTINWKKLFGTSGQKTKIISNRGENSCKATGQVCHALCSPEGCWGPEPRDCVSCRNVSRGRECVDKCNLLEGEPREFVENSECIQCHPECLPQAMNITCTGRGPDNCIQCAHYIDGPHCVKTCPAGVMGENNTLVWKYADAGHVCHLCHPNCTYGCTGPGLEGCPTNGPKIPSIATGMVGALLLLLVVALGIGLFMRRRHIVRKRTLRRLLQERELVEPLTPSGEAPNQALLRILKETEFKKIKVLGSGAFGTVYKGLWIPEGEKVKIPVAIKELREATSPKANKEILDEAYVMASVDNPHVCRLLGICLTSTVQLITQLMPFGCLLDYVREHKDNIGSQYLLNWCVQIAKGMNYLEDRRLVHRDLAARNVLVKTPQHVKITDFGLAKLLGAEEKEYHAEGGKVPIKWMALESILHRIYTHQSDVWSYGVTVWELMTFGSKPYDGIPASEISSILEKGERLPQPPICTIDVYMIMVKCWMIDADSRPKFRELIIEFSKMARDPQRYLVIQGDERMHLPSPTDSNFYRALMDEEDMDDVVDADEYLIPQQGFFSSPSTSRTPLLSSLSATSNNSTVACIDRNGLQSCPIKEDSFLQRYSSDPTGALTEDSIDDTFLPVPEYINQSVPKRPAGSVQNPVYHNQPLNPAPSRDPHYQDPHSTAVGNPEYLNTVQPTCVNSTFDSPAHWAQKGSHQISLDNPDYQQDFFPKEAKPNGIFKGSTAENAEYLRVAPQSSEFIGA

[8] = target: Follistatin-related protein 3 (Homo sapiens) (UniProt O95633); assay: compounds binding follistatin-related protein 3 – biochemical, small-molecule microarray, 635 nm fluorescence, primary screen (AID 1105); conditions: FSTL3 binding, higher = more signal;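 note: score merges emission near 667 nm and signal to noise per printed spot across three slides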
Chain of Follistatin-related protein 3 (Homo sapiens) (O95633 whole entry, looked up): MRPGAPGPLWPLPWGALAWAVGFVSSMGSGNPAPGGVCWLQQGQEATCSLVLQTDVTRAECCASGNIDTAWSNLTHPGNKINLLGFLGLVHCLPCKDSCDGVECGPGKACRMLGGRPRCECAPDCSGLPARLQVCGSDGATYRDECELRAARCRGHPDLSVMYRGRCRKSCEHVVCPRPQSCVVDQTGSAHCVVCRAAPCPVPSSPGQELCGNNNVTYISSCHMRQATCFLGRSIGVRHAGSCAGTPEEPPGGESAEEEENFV

[9] = target: Dickkopf-related protein 1 (Homo sapiens) (UniProt O94907); assay: small molecules binding DKK1 protein – biochemical, small-molecule microarray, 635 nm fluorescence scan, primary screen (AID 1106); conditions: higher = more signal;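 note: score merges emission near 667 nm with signal to noise over three replicate slides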
Chain of Dickkopf-related protein 1 (Homo sapiens) (O94907 whole entry, looked up): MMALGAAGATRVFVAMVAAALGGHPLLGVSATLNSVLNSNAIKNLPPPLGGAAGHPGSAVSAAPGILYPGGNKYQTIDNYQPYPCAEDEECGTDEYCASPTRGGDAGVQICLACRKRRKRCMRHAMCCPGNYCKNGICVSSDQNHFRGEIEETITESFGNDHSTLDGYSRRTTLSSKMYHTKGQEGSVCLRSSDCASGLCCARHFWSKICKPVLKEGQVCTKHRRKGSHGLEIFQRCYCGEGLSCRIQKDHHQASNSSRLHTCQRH

[10] = test system: Inhibin beta A chain (activin A); assay: small molecules binding activin A – biochemical, small-molecule microarray, 635 nm fluorescence scan, primary screen (AID 1107); conditions: INHBA, higher = more signal;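 note: mouse activin A protein probed at 4.33 µg/mL on printed slides; score merges bound-protein fluorescence near 667 nm with spot signal-to-noise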
[11] = test system: Human papillomavirus type 1a protein E7 (residues 44-93); assay: small molecules binding HPV E7 44-93 – biochemical, small-molecule microarray, residues 44-93, 635 nm fluorescence, primary screen (AID 1108); conditions: fluorescence 635 nm, higher = more signal;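 note: E7 fragment applied at 1 µg/mL in TBST for 1 h at 4 C; score combines spot fluorescence with its signal to noise ratio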
[12] = hepatitis C replication reporter changes, two-sided – Huh7 cells, luciferase reporter, HCV replication inhibitor project, primary screen (AID 1109); conditions: Huh7 HCV replicon luciferase reporter, 48 h; higher = more signal;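 note: huh7 hepatoma cells harbouring a luciferase neomycin HCV replicon reporter; luciferase luminescence as measure of HCV replicon replication; test concentration not given here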
[13] = target: Left-right determination factor 2 (Homo sapiens) (UniProt O00292); assay: small molecules binding LEFTY2 protein – biochemical, small-molecule microarray, 635 nm fluorescence scan, primary screen (AID 1110); conditions: higher = more signal
Chain of Left-right determination factor 2 (Homo sapiens) (O00292 whole entry, looked up): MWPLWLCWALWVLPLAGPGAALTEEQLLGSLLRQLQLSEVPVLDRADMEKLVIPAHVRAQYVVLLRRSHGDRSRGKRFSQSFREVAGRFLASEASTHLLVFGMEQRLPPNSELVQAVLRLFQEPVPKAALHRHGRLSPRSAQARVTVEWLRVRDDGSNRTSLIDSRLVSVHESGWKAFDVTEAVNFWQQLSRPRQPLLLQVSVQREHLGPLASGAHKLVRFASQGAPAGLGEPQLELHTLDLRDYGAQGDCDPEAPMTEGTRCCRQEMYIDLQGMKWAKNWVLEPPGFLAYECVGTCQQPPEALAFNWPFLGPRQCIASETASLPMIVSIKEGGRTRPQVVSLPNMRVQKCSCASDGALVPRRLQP

[14] = target: Calmodulin-1 (Homo sapiens) (UniProt P0DP23); assay: small molecules binding calmodulin-1 with EGTA – biochemical, small-molecule microarray, Cy5-labelled CALM1, profiling panel (AID 1111); conditions: Cy5-CALM1 binding fluorescence, higher = more signal;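 note: labelled calmodulin applied in Tris saline Tween buffer holding calcium plus EGTA and DTT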
[15] = target: Calmodulin-1 (Homo sapiens) (UniProt P0DP23); assay: small molecules binding Ca-loaded calmodulin-1 – biochemical, small-molecule microarray, Cy5-labelled CALM1, plus calcium, artefact control for SMM control-protein annotation, profiling panel (AID 1112); conditions: Cy5-CALM1 binding fluorescence, higher = more signal;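 note: score merges spot fluorescence with signal to noise from triplicate slides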
[16] = probe aWnt5a binding to arrayed compounds – biochemical, biotinylated probe, 635/667 nm fluorescence, primary screen (AID 1113); conditions: small-molecule microarray, higher = more signal;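 note: score merges 667 nm fluorescence intensity with signal-to-noise per printed feature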
[17] = probe aShh binding to arrayed compounds – biochemical, biotinylated probe, 635/667 nm fluorescence, primary screen (AID 1114); conditions: small-molecule microarray, higher = more signal;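 note: probe is biotin-labelled aShh protein from a stem cell growth factor screen; measures binding of labelled protein to compounds printed on the slide; score merges feature fluorescence at 667 nm with signal-to-noise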
[18] = probe aNog binding to arrayed compounds – biochemical, biotinylated probe, 635/667 nm fluorescence, primary screen (AID 1115); conditions: small-molecule microarray, higher = more signal;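 note: probe is biotinylated aNog protein used at 0.15 µg/mL for 1 h at 4 C; z-score combines 667 nm fluorescence of each spot with its signal to noise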
[19] = target: Torsin-1A-interacting protein 1 (Homo sapiens) (UniProt Q5JTV8); assay: compound microarray binding of lysate hLAP1 – cell lysate, small-molecule microarray, COS7 lysate, 635/667 nm fluorescence, primary screen (AID 1116); conditions: 635 nm fluorescence, higher = more signal
Chain of Torsin-1A-interacting protein 1 (Homo sapiens) (Q5JTV8 whole entry, looked up): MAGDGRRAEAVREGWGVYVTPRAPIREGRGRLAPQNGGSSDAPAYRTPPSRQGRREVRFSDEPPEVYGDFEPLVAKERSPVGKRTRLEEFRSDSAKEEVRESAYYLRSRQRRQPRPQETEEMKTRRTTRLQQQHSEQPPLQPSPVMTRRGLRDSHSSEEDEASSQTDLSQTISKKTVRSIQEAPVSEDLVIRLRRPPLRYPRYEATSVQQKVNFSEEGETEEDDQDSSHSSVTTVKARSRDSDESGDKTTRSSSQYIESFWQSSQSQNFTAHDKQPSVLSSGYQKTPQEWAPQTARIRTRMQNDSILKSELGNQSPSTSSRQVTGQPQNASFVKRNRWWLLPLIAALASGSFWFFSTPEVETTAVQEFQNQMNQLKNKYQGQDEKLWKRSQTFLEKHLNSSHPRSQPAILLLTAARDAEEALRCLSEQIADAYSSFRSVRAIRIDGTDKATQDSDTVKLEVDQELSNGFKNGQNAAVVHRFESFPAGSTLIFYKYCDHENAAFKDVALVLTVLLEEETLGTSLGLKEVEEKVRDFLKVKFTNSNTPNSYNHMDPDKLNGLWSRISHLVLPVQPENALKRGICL

[20] = target: Alpha-bungarotoxin (Bungarus multicinctus) (UniProt P60615); assay: compounds binding labelled alpha-BTX control protein – biochemical, small-molecule microarray, Alexa647 label, 635/667 nm fluorescence, artefact control for SMM control protein annotation, profiling panel (AID 1117); conditions: alpha-BTX-A647 binding fluorescence, higher = more signal
Chain of Alpha-bungarotoxin (Bungarus multicinctus) (P60615 whole entry, looked up): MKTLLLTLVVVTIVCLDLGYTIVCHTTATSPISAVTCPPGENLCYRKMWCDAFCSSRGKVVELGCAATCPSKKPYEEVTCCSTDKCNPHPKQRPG

Compound | composite z-score [1] | composite z-score [2] | composite z-score [3] | z-score [4] | composite z-score [5] | composite z-score [6] | composite z-score [7] | composite z-score [8] | composite z-score [9] | composite z-score [10] | composite z-score [11] | z-score [12] | composite z-score [13] | composite z-score [14] | composite z-score [15] | composite z-score [16] | composite z-score [17] | composite z-score [18] | composite z-score [19] | composite z-score [20]
CO[C@H]1O[C@H](CO)[C@@H](OC(=O)CCc2ccccc2)[C@@H]2OC(=O)[C@H](Cc3ccccc3)C/C=C/C[C@@H](Cc3ccccc3)C(=O)O[C@@H]12 | 0.489 | -0.332 | 0.268 | -0.87 (inactive) | -0.135 | -1.24 | -0.938 | -0.861 | -0.844 | 1.17 | -0.673 | -1.31 | -0.0637 | -0.879 | -0.123 | -0.106 | -0.471 | 0.248 | 0.108 | -0.75
CCOC(=O)C[C@H]1[C@H](OC(=O)c2ccc(-c3ccccc3)cc2)[C@@H](NC(=O)c2ccccc2)c2cc(OCCCO)ccc2N1C(=O)c1ccccc1 | 0.204 | 0.462 | 0.47 | -2.01 (inactive) | 0.767 | 0.66 | -0.0664 | 0.235 | -0.188 | -0.649 | 1.11 | -1.58 | 0.394 | 2.04 | 1.2 | -0.0718 | 0.275 | 0.165 | 0.67 | 1.09
C=CCC(OC(C)=O)[C@@H]1[C@@H](N(Cc2cccc3ccccc23)C(=O)c2cccc3ccccc23)c2cc(OCCCO)ccc2N1C(=O)Cc1ccc(OC)cc1 (stereo not given in full) | 0.387 | 0.15 | 0.213 | -2.53 (inactive) | 0.481 | 0.311 | 0.129 | 0.478 | 0.388 | 1.18 | -0.37 | -0.348 | 0.384 | 0.293 | 0.394 | -0.0107 | 0.0284 | 0.466 | 0.703 | 0.549
C=CCN1C(=O)[C@@]2(O[C@@H](CCn3cc(CCO)nn3)[C@H]([Si](C)(C)c3ccc(OC)cc3)[C@H]2C)c2cc(NC(=O)c3ccc(OC)cc3)ccc21 | 1.18 | 0.0251 | 0.113 | -0.654 (inactive) | 0.402 | 0.546 | 0.283 | 0.571 | 0.493 | 1.32 | 0.988 | -3.92 | 0.415 | 0.317 | 0.33 | 0.0205 | -0.0035 | -0.056 | 0.403 | 1.54
C[N+](C)(C)CCCC[C@@H]1NC(=O)[C@@H]2C[C@H](C(=O)NCCCCCNC(=O)CS)[C@H](c3ccc(O)cc3)N2C1=O | 1.3 | -0.0611 | 0.346 | 4.12 (inactive) | 0.0481 | -0.638 | -0.849 | 0.0788 | 0.171 | 0.57 | -0.643 | -0.0298 | -0.739 | 0.21 | 0.669 | -0.191 | 0.138 | 0.208 | 2.19 | 1.12
NC(=O)N1C(=O)C2C(C1=O)C1C=C(c3ccc(CO)cc3)C2C(C2CC2)N1Cc1cc2c(cc1Br)OCO2 (stereo not given) | 0.105 | 0.176 | 0.691 | -0.87 (inactive) | 0.151 | 0.314 | -0.505 | -0.0544 | -0.196 | 1.34 | 0.0207 | -1.03 | -0.254 | 0.438 | 0.163 | -0.124 | -0.0146 | -0.0689 | 1.11 | 0.55
COC(=O)C1=CC(c2ccc(CO)cc2)=CC(c2cccs2)N(C)C=C1C(=O)OC (stereo not given) | 1.52 | 0.772 | 1.13 | -1.77 (inactive) | -0.0489 | -0.57 | -0.407 | 0.409 | -0.813 | 1.46 | -0.526 | -0.176 | -0.76 | 1.36 | 0.774 | -0.096 | 0.138 | 0.603 | 0.107 | 0.765
C=CC[C@]1(C(=O)N(C)C)N=C(c2ccc(OCCCO)cc2)O[C@H]1c1ccccc1CN=[N+]=[N-] | 1.27 | 1.68 | 1.09 | -0.0363 (inactive) | 0.698 | 1.32 | 0.0528 | 0.513 | 0.328 | 1.43 | 0.923 | -2.44 | 0.447 | 2.17 | 1.17 | 0.0324 | -0.174 | 1.24 | 1.92 | 1.58
CC(=O)OC(C/C=C\B1OC(C)(C)C(C)(C)O1)c1ccccc1 (stereo not given) | -0.552 | -0.264 | 0.281 | -2.42 (inactive) | -0.704 | -0.138 | 0.247 | 0.173 | 0.0618 | 1.38 | -0.328 | 0.386 | 0.149 | -1.33 | -0.664 | -0.152 | -0.0813 | -0.405 | -0.0001 | -0.236
CC(C)(C)OC(=O)CC[C@@]1(C(=O)NCc2ccccc2)N=C(c2ccc(OCCCO)cc2)O[C@@H]1c1ccccc1CN=[N+]=[N-] | 1.08 | 1.06 | 0.997 | 0.014 (inactive) | 1.16 | 1.3 | 0.0887 | 0.622 | 0.11 | 0.664 | -0.179 | -2.28 | 0.0022 | 1.61 | 0.605 | 0.164 | -0.0446 | 0.799 | 0.487 | 1.55
C=CCC(OC(C)=O)[C@@H]1[C@@H](N(Cc2cc3ccccc3o2)C(=O)c2ccc(-c3ccccc3)cc2)c2cc(OCCCO)ccc2N1C(=O)c1ccc(-c2ccccc2)cc1 (stereo not given in full) | -0.149 | 0.232 | 0.641 | -1.04 (inactive) | 0.0657 | -0.402 | -0.154 | 0.0956 | -0.0818 | 1.27 | -0.292 | -0.366 | 0.0559 | 0.0671 | 1.29 | 0.0628 | -0.282 | 0.502 | 0.2 | 0.484
